Source: PubChem BioAssay (NCI)
About 79,000 compounds went through this panel and 15% of them were active in at least one assay; those are over-represented in the sample as a whole. A number with no mark means an inactive call. Calls of active or inactive are those of the source. No stated cut-off is given here; in the data, active means growth inhibition above about 70%; inactive means the rest.

Assay: NCI Yeast Anticancer Drug Screen. Data for the rad50 strain (AID 155);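 further: 0% = growth of vehicle-only cultures of the same strain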
Conditions: S. cerevisiae rad50 strain growth inhibition; at 5.0 µM (retest, dose inferred, filed as 0.5); stronger effect = higher value
Method in brief: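 Yeast carrying a defined DNA repair defect were exposed to test compounds, and growth was compared with vehicle-treated controls to give percent inhibition.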

| Compound | growth inhibition |
| --- | --- |
| Cc1cc(O)c(C(=O)/C=C/c2cccnc2)c(=O)[nH]1 | -13% |
| Oc1ccccc1C(=NNc1ccccc1)c1ccccc1O | 40% |
| Cn1c(=S)c2[nH]c(SCCN3CCCCC3)nc2n(C)c1=O | 40% |
| Cc1cc(=O)n(-c2cc3cccccc-3n2)[nH]1 | -9% |
| CC(=O)OCC1OC(n2c(O)c(N=NC(N)=S)c3ccc([N+](=O)[O-])cc32)C(OC(C)=O)C1OC(C)=O (stereo not drawn) | 12% |
| COC(=O)NNc1c([N+](=O)[O-])cnn(-c2ccccc2)c1=O | 18% |
| CC(=O)N(C1=C(Cl)C(=O)c2ccccc2C1=O)c1ccc(F)cc1 | 28% |
| COC(=O)CC1c2cc(OC)c3cccc(OC)c3c2CCC1(C)C(=O)OC (stereo not drawn) | 94% (active) |
| CC[n+]1c(/C=C/c2ccc(N(C)C)cc2)ccc2ccccc21 | -5% |
| COc1ccc(SC2=C(N(C)C)C(=O)c3ccccc3C2=O)cc1 | 2% |
| C1=C(c2ccccc2)C(=Nc2ccccc2)SC1=Nc1ccccc1 | 52% |
| Cc1c(O)c(Br)c(Br)c(Br)c1Br | 82% (active) |
| CC1(C)OC(C(COC(=O)c2ccc([N+](=O)[O-])cc2)OS(=O)(=O)c2ccc([N+](=O)[O-])cc2)C(C(SCc2ccccc2)SCc2ccccc2)O1 (stereo not drawn) | 12% |
| Cc1cccc(Cc2ccc(Cl)cc2)c1O | 4% |
| C=C(CN(C)C)C(=O)c1ccccc1[N+](=O)[O-] | 1% |
| CCCCN(CCCC)CC(O)c1cc(-c2ccc(Cl)cc2)nc2c(C)cccc12 (stereo not drawn) | 0% |
| O=C(Nc1ccc(Cl)cc1)NS(=O)(=O)c1c(-c2ccccc2)oc2ccccc2c1=O | 14% |
| Cc1cc(CN(Cc2ccccc2)Cc2nc3ccccc3[nH]2)c(O)c(CN(Cc2nc3ccccc3[nH]2)Cc2nc3ccccc3[nH]2)c1 | 7% |
| COC1=CC2=CCC3C(CCC4(C)C(C(C)=O)CCC34)C2(C)CC1 (stereo not drawn) | -8% |
| OC(C1CCCCN1)C1CC(c2ccccc2)Nc2c(Cl)cc(Cl)cc21 (stereo not drawn) | 9% |

| Compound | growth inhibition |
| --- | --- |
| CN(C)C1=C(Cl)C(=O)c2ccccc2C1=O | 12% |
| CCCCCNC(=O)C1C(=O)N(CCCCC)C(=O)/C1=N\N (stereo not drawn) | -1% |
| O=C(Nc1ccc(Cl)cc1)OCCOCCOC(=O)Nc1ccc(Cl)cc1 | 9% |
| CCCC(CC)c1c(O)c(O)c(C(CC)CCC)c(C(CC)CCC)c1C(CC)CCC (stereo not drawn) | 4% |
| Cc1ccc(NC(=S)SCc2ccc3c(c2)OCO3)cc1Cl | 19% |
| CN(C)CCCNc1ccc(O)c2c1C(=O)c1ccccc1C2=O | 93% (active) |
| CC1=C(C(=O)Nc2ccc(Cl)c(Cl)c2)C(c2ccco2)C(C(=O)Nc2ccc(Cl)c(Cl)c2)=C(C)N1 | 41% |
| Cc1ccccc1NC(=O)CSC(N)=O | 2% |
| Cc1[nH]c2ccccc2c1C(C)CC(O)c1ccccc1 (stereo not drawn) | 5% |
| Cn1c(=O)ccc2cc(C(=O)c3ccccc3)ccc21 | 7% |
| c1ccc2c(c1)N=c1ccccc1=P21c2ccccc2Nc2ccccc21 | 89% (active) |
| Nc1[nH]cnc(=S)c1NC=O | -1% |
| COC(=O)CCC(=O)c1ccc2c(c1)CC1(Cc3ccccc3C1)C2 | 20% |
| CCC[CH2][Sn]([CH2]CCC)([O]C(=O)c1cc(F)cc(F)c1)[O][Sn]([CH2]CCC)([CH2]CCC)[O]C(=O)c1cc(F)cc(F)c1 | 48% |
| CCOC(=O)CSC(=S)Nc1ccc(Cl)cc1 | 0% |
| CC1(C)CC(=O)C(C(c2ccc3c(c2)OCO3)N2CCOCC2)C(=O)C1 (stereo not drawn) | -22% |
| COC(=O)c1c(C)cccc1C(=O)c1c(C)cc(C)cc1C | -6% |
| C=C1C(=O)OC2CC3(C)CC(O)C(O)C(=C)C3CC12 (stereo not drawn) | 0% |
| CCOC(=O)C1=C(N)N(S(=O)(=O)c2ccc(C)cc2)CCC(C(=O)OC)=C1 | 3% |

Same assay, conditions: S. cerevisiae rad50 strain growth inhibition; at 50.0 µM (retest, dose inferred, filed as 5.0); stronger effect = higher value

| Compound | growth inhibition |
| --- | --- |
| Cc1cc(O)c(C(=O)/C=C/c2cccnc2)c(=O)[nH]1 | 79% (active) |
| Oc1ccccc1C(=NNc1ccccc1)c1ccccc1O | 96% (active) |
| Cn1c(=S)c2[nH]c(SCCN3CCCCC3)nc2n(C)c1=O | 54% |
| Cc1cc(=O)n(-c2cc3cccccc-3n2)[nH]1 | 96% (active) |
| CC(=O)OCC1OC(n2c(O)c(N=NC(N)=S)c3ccc([N+](=O)[O-])cc32)C(OC(C)=O)C1OC(C)=O (stereo not drawn) | 95% (active) |
| COC(=O)NNc1c([N+](=O)[O-])cnn(-c2ccccc2)c1=O | 56% |
| CC(=O)N(C1=C(Cl)C(=O)c2ccccc2C1=O)c1ccc(F)cc1 | 99% (active) |
| COC(=O)CC1c2cc(OC)c3cccc(OC)c3c2CCC1(C)C(=O)OC (stereo not drawn) | 89% (active) |
| CC[n+]1c(/C=C/c2ccc(N(C)C)cc2)ccc2ccccc21 | 99% (active) |
| COc1ccc(SC2=C(N(C)C)C(=O)c3ccccc3C2=O)cc1 | 85% (active) |
| C1=C(c2ccccc2)C(=Nc2ccccc2)SC1=Nc1ccccc1 | 100% (active) |
| Cc1c(O)c(Br)c(Br)c(Br)c1Br | 94% (active) |
| CC1(C)OC(C(COC(=O)c2ccc([N+](=O)[O-])cc2)OS(=O)(=O)c2ccc([N+](=O)[O-])cc2)C(C(SCc2ccccc2)SCc2ccccc2)O1 (stereo not drawn) | 97% (active) |
| Cc1cccc(Cc2ccc(Cl)cc2)c1O | 99% (active) |
| C=C(CN(C)C)C(=O)c1ccccc1[N+](=O)[O-] | 92% (active) |
| CCCCN(CCCC)CC(O)c1cc(-c2ccc(Cl)cc2)nc2c(C)cccc12 (stereo not drawn) | 94% (active) |
| O=C(Nc1ccc(Cl)cc1)NS(=O)(=O)c1c(-c2ccccc2)oc2ccccc2c1=O | 99% (active) |
| Cc1cc(CN(Cc2ccccc2)Cc2nc3ccccc3[nH]2)c(O)c(CN(Cc2nc3ccccc3[nH]2)Cc2nc3ccccc3[nH]2)c1 | 44% |
| COC1=CC2=CCC3C(CCC4(C)C(C(C)=O)CCC34)C2(C)CC1 (stereo not drawn) | 5% |
| OC(C1CCCCN1)C1CC(c2ccccc2)Nc2c(Cl)cc(Cl)cc21 (stereo not drawn) | 99% (active) |

| Compound | growth inhibition |
| --- | --- |
| CN(C)C1=C(Cl)C(=O)c2ccccc2C1=O | 93% (active) |
| CCCCCNC(=O)C1C(=O)N(CCCCC)C(=O)/C1=N\N (stereo not drawn) | -1% |
| O=C(Nc1ccc(Cl)cc1)OCCOCCOC(=O)Nc1ccc(Cl)cc1 | 97% (active) |
| CCCC(CC)c1c(O)c(O)c(C(CC)CCC)c(C(CC)CCC)c1C(CC)CCC (stereo not drawn) | 76% (active) |
| Cc1ccc(NC(=S)SCc2ccc3c(c2)OCO3)cc1Cl | 96% (active) |
| CN(C)CCCNc1ccc(O)c2c1C(=O)c1ccccc1C2=O | 99% (active) |
| CC1=C(C(=O)Nc2ccc(Cl)c(Cl)c2)C(c2ccco2)C(C(=O)Nc2ccc(Cl)c(Cl)c2)=C(C)N1 | 41% |
| Cc1ccccc1NC(=O)CSC(N)=O | 26% |
| Cc1[nH]c2ccccc2c1C(C)CC(O)c1ccccc1 (stereo not drawn) | 68% |
| Cn1c(=O)ccc2cc(C(=O)c3ccccc3)ccc21 | 22% |
| c1ccc2c(c1)N=c1ccccc1=P21c2ccccc2Nc2ccccc21 | 99% (active) |
| Nc1[nH]cnc(=S)c1NC=O | -4% |
| COC(=O)CCC(=O)c1ccc2c(c1)CC1(Cc3ccccc3C1)C2 | 29% |
| CCC[CH2][Sn]([CH2]CCC)([O]C(=O)c1cc(F)cc(F)c1)[O][Sn]([CH2]CCC)([CH2]CCC)[O]C(=O)c1cc(F)cc(F)c1 | 88% (active) |
| CCOC(=O)CSC(=S)Nc1ccc(Cl)cc1 | 88% (active) |
| CC1(C)CC(=O)C(C(c2ccc3c(c2)OCO3)N2CCOCC2)C(=O)C1 (stereo not drawn) | -17% |
| COC(=O)c1c(C)cccc1C(=O)c1c(C)cc(C)cc1C | 63% |
| C=C1C(=O)OC2CC3(C)CC(O)C(O)C(=C)C3CC12 (stereo not drawn) | 6% |
| CCOC(=O)C1=C(N)N(S(=O)(=O)c2ccc(C)cc2)CCC(C(=O)OC)=C1 | -4% |
